The values below come from PubChem BioAssay AID927 (National Center for Advancing Translational Sciences (NCATS), 2007).

Among all 60,000 compounds or so, about 65 (0.1%) were called active. Only a selection was taken, and actives are over-represented in it overall. Unmarked numbers belong to inactive results. Calls follow the shape of the dose curve; as a rule, active = well fitted inhibition curve with a large enough effect; inconclusive = small, poorly fitted or top-dose-only effect; inactive = no such curve, though single readings can be large or run the other way. Non-standard residues stand in square brackets, D forms with d. Residues, ends and D or L forms follow the SMILES beside them. ξ: configuration not given here. ξV = CC(C)C(N)C(=O)O

Ubiquitin carboxyl-terminal hydrolase 2 (Homo sapiens), sequence (O75604 whole entry, looked up): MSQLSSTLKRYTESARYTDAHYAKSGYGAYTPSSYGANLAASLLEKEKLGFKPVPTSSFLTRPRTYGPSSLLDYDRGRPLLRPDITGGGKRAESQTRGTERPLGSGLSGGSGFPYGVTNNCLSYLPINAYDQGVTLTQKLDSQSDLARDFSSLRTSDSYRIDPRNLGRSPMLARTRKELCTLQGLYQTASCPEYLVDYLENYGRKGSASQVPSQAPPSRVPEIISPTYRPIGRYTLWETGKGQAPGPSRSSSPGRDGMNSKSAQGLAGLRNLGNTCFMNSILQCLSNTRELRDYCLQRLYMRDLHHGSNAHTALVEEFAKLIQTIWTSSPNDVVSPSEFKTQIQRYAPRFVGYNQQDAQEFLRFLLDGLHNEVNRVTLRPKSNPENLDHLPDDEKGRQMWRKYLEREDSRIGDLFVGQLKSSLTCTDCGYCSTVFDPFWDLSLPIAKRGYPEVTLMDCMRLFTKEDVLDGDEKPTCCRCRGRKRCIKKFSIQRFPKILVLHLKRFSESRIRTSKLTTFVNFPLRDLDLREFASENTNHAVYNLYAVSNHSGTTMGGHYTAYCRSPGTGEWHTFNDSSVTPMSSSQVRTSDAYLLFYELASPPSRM

In this assay the target is Ubiquitin carboxyl-terminal hydrolase 2 (Homo sapiens) (UniProt O75604). As to the kind of experiment: qHTS Assay for Inhibitors of Ubiquitin-specific Protease USP2a. Also: nearly all actives have a fitted effect of over 60% in size. Particulars: USP2a enzymatic assay; Potency: qHTS inhibition; series mostly up to 38.3 µM; activity change, negative = inhibition: at the top concentration. The source says:
NIH Molecular Libraries Screening Centers Network [MLSCN]
NIH Chemical Genomics Center [NCGC]
PI Name: Nicholson, Ben. Progenra Inc, Malvern, PA
Homeostasis of cellular proteins is maintained through a combination of synthesis and degradation. The pathway that accounts for the majority of protein degradation is the ubiquitin-proteasomal pathway. Ubiquitin (Ub) is highly conserved in all cells and the generation of a multi-Ub chain typically targets proteins for degradation by the proteasome. However, ubiquitination is highly reversible and dynamic. Deubiquitination, the reverse process, is catalyzed through the action of enzymes referred to as isopeptidases or deubiquitinating enzymes (DUBs). This group of enzymes is collectively responsible for maintaining adequate pools of free ubiquitin and regulating the ubiquitination status of cellular proteins. The class of DUBs referred to as the ubiquitin-specific proteases (USP) family functions endoproteolytically to cleave Ub chains from a wide range of protein substrates. USP2a deubiquitinates fatty acid synthase (FASN) which has recently been identified as an emerging oncology target. To identify inhibitors of USP2a a cell-free assay was employed.
The reporter enzyme chosen is phospholipase A2 (PLA2), which has an absolute requirement for a free amino terminus. Thus, fusion of a UBL to the N-terminus of PLA2 inactivates PLA2. When the UBL-PLA2 reporter enzyme is cleaved by USP2, the activated reporter can subsequently act on its substrate, which is the commercially available NBD C6-HPC (Invitrogen). Thus, this coupled assay gives a fluorescent read-out, which is generated through the cleavage of the PLA2 reporter enzyme. The assay, developed by Progenra, Inc. uses Ub-PLA2 and USP2a at near equal and low (nM) amounts and has been licensed for sale by LifeSensors, Inc. as the Ub-IsoPro1 kit.
NCGC Assay Protocol Summary:
The assay buffer, prepared fresh at the day of the assay, contains 20mM Tris-HCl pH 8.0, 2mM CaCl2, 2mM beta-Mercaptoethanol, 0.1% DMSO. 3ul of 40nM (20nM final) USP2 core, which is stored on ice, is dispensed into a medium-binding black solid Kalypsys 1,536 well plate using the Kalypsys dispenser. The assay plate is then pinned with 23nL compound with the Kalypsys pintool in columns 5-48. The controls are pinned as follows: column 1&2 two-fold dilutions of 2M NEM in duplicate; column 3 DMSO; column 4 2M NEM (final concentration 38.2mM). The assay plate is incubated at RT for 30min. Subsequently, 3uL of 40nM (20nM final) Ub-PLA2 and 40uM (20uM final) NBD C6-HPC (stored on ice and protected from light) were dispensed into the plate using the Kalypsys dispenser. Plates were read immediately (0 Hour) on an Envision (Perkin Elmer) plate reader using the following wavelengths Ex 460nm /Em 535nm. Then, the assay plates were incubated for 2.5 hours and read again on the Envision using the same settings
Data were normalized to the to AC100 inhibition (NEM). Concentration-response curves were fitted to the normalized data and the concentration-response curves were then classified based on curve quality (r2), response magnitude and degree of measured activity. The time zero reading was used to flag fluorescence artifacts.
Keywords: ubiquitination, deubiquitination, proteases, profluorescent, MLSMR, MLSCN, NIH Roadmap, qHTS, NCGC
For orientation: qHTS replaces the single test concentration by a dilution series.
Consider `CC(=O)OCC(=O)C1CCC2C3CCC4=CC(=O)CC[C@@]4(C)C3CC[C@]12C` (stereo partly drawn), for which the “activity change, negative = inhibition” value is -3.21%.

As to `CCOC(=O)C1C(=O)OC2(CCCC2)C1C(=O)OCC` (stereo not drawn), the “activity change, negative = inhibition” value was 2.95%. On to `CC(=O)N1CCN(CCN=CC2=C(O)CC(C)(C)CC2=O)CC1`, for which the “activity change, negative = inhibition” value is 0.95%. `CC1(C)OC2CC(=O)OC[C@@]23C1CC(=O)[C@]1(C)C3CC[C@@]2(C)C(c3ccoc3)OC(=O)C3O[C@@]321` (stereo partly drawn): the “activity change, negative = inhibition” value was -0.539%. As to `COc1ccc(C2CC(=O)C=C(NCC3CCCO3)C2)cc1` (stereo not drawn), the “activity change, negative = inhibition” value is 2.62%.

In the case of `CCN(CC)CCNC(=O)Cn1cnc2sc(C)c(S(=O)(=O)N3CCOCC3)c2c1=O`, the “activity change, negative = inhibition” value was -2.24%. Regarding `O=C(C1=C(O)C(=O)N(Cc2ccccc2)C1c1cccnc1)c1ccco1` (stereo not drawn), the “activity change, negative = inhibition” value was -8.78%. For the molecule `O=C(CSc1nnc(-c2cccs2)n1-c1ccccc1)N1CCN(C(=O)c2ccco2)CC1`, the “activity change, negative = inhibition” value was -9.08%. The value for `Cc1cccc(-n2ncc3c(N4CCc5ccccc54)ncnc32)c1` was 2.95%. In the case of `CC(=O)Nc1ccc(S(=O)(=O)N2CCC(N(C)CCC(C)C)CC2)cc1` it was 4%; in that of `CSCCC1NC2(C(=O)Nc3ccc(Cl)cc32)[C@@H]2C(=O)N(C3CCCC3)C(=O)[C@H]12` (stereo partly drawn), 52.4%. In the case of `O=C(O)C(O)[C@@](O)(Cc1ccc(O)cc1)C(=O)O` (stereo partly drawn) it was -9.13%; in that of `C=C[C@](C)(O)CCC1C(=C)CCC2[C@@](C)(CO)CCC[C@@]12C` (stereo partly drawn), 1.55%; in that of `O=C(c1ccc(=O)[nH]c1)N(Cc1ccco1)C1(C(=O)NC2CCCCC2)CCCCC1`, 10.6%. For the molecule `Cc1ccc2nc(-c3ccc(SCC(=O)Nc4cc(C)on4)nc3)[nH]c2c1`, the “activity change, negative = inhibition” value is 33.2%. As to `CN1CCC2(CC1)CCN(S(=O)(=O)c1ccccc1)CC2`, the “activity change, negative = inhibition” value was -6.81%. The value for `CCOc1ccccc1N(CC(=O)Nc1ccccc1C(=O)OC)S(C)(=O)=O` was -1.62% [at 7.66 µM]. `Cc1c(O)cc(O)c2c(=O)c(-c3ccc(O)cc3)coc12`: the “activity change, negative = inhibition” value was -6.86%.

As to `CC(=O)c1c(N2CCOCC2)nc(=S)n(-c2cc(C)ccc2C)c1C`, the “activity change, negative = inhibition” value was -3.02%. The value for `CC(=O)NC(C(=O)NCC(N)=O)C(C)C` (stereo not drawn) (Ac-[ξV]-Gly-NH2) was -3.58%.

Take `CN(Cc1ccco1)c1ncncc1-c1ccoc1`: the “activity change, negative = inhibition” value was -5.34%.

Consider `CC(NC(=O)Nc1ccccc1)c1ccccc1` (stereo not drawn), for which the “activity change, negative = inhibition” value was 1.41%.

Turning to `CCOc1c(N2CCCCC2)c(=O)c1=O`, the “activity change, negative = inhibition” value is -9.98%.

For the molecule `O=C(NCc1ccc2c(c1)OCO2)c1cc2c(s1)CS(=O)(=O)C2`, the “activity change, negative = inhibition” value was 39.2%. Turning to `CCCNc1ncnc2sc(C)c(C)c12`, the “activity change, negative = inhibition” value was -3.55%. The value for `O=C(Nc1ccc2c(c1)OCO2)C1CC(c2c(F)cccc2Cl)=NO1` (stereo not drawn) was -8.71%; that for `CC1CC[C@@]23CCC4(C)[C@@]5(C)CCC6C(C)(C)C(O)CC[C@@]6(C)C5C=C[C@@]4(OC2=O)C3C1C` (stereo partly drawn) was 5.73%. For `Cc1ccccc1-c1nc(N(C)Cc2ccco2)c2ccccc2n1`, the “activity change, negative = inhibition” value was -9.88%. Regarding `CCOC(=O)c1cc2c(n(-c3ccc(C)cc3)c1=O)CCCC2=O`, the “activity change, negative = inhibition” value was 0.672%. With `Cc1cc(NC(=O)CSc2nnc(-c3ccc(Cl)s3)o2)no1`, the “activity change, negative = inhibition” value is 2%. The value for `CC(=O)OC1CCC2(O)CC1(C)CCC1C2CC1(C)C` (stereo not drawn) was 6.57%. For `Cc1cccc2c3c(ccc12)C1=C(C(=O)C3=O)C(C)CO1` (stereo not drawn), the “activity change, negative = inhibition” value was 24.5%. The value for `O=C(O)c1ccc(F)c(S(=O)(=O)Nc2ccccc2)c1` was -5.39%; that for `CC1OC(OCC2OC(Oc3c(-c4ccc(O)c(O)c4)oc4cc(O)cc(O)c4c3=O)C(O)C(O)C2O)[C@@H](O)C(O)C1O` (stereo partly drawn) was -9.16%; that for `O=c1c2ccccc2oc2nc(C3CCCCC3)n(Cc3ccco3)c(=O)c12` was 0.85%.

Regarding `O=S(=O)(NCc1ccc2c(c1)OCO2)c1cccc2nsnc12`, the “activity change, negative = inhibition” value was -1.28%. For the molecule `CCOC(=O)[C@H]1CCC[C@@H](NS(=O)(=O)c2ccc(NC(C)=O)cc2)C1`, the “activity change, negative = inhibition” value is 5.45%. For the molecule `COC1[C@H](OC(N)=O)C(O)[C@H](Oc2ccc3c(O)c(NC(=O)c4ccc(O)c(CC=C(C)C)c4)c(=O)oc3c2C)OC1(C)C` (stereo partly drawn), the “activity change, negative = inhibition” value was 5.79%. As to `COc1ccccc1CCn1c(=O)c(-c2cn(C)c3ccccc23)nc2cncnc21`, the “activity change, negative = inhibition” value was 195%.

With `CN(C)c1cc(N)c2ccccc2n1` (tested in a mixture with another compound), the “activity change, negative = inhibition” value was -5%. In the case of `CCN(Cc1ccncc1)C(=O)c1cccc(S(=O)(=O)N2CCOCC2)c1` it was -1.77%; in that of `CCOC(=O)CSc1nc2c(c(=O)n(Cc3ccccc3Cl)c(=O)n2C)n1C`, -0.387%. Regarding `CCCC(CCC(=O)OC)(C(=O)OCC)c1csc(N)n1` (stereo not drawn), the “activity change, negative = inhibition” value was -12.5%. `O=C(c1cc(C(F)(F)F)cc(C(F)(F)F)c1)N1CCC2(CCCN(Cc3ccncc3)C2)CC1`: the “activity change, negative = inhibition” value is 53.1%. In the case of `COc1cc(OC)c2c(c1Cl)OC1(C2=O)C(O)=CC(=O)CC1C` (stereo not drawn) it was 7.89%; in that of `CC(=O)c1c(N2CCOCC2)nc(=S)n(Cc2ccccc2)c1C`, 3.47%; in that of `CC1(C)C=CC(=O)[C@]2(C)C1CC(=O)[C@]1(C)C2CC[C@@]2(C)C(c3ccoc3)OC(=O)C3OC321` (stereo partly drawn), 44.8%. Turning to `Cc1c(NC(=O)Nc2ccccc2Cl)sc(=S)n1C`, the “activity change, negative = inhibition” value was -28.8%.

For `CC(=O)C1C(c2cccc(Oc3ccccc3)c2)NC(=O)NC1(O)C(F)(F)F` (stereo not drawn), the “activity change, negative = inhibition” value was 9.93%. In the case of `COCCCN1C(=O)c2ccc(C(=O)Nc3ccc(OC)cc3OC)cc2C1=O` it was 13.4%; in that of `O=C(Cn1c(=O)sc2ccccc21)Nc1ccc2c(c1)OCCO2`, 7.89%; in that of `CCOC(=O)C(CCOc1cccc(CC)c1)C(=O)OCC`, -5.22%. In the case of `COC(=O)N1CCC[C@@]2(CCN(C(=O)NC(C)C)C2)C1` it was 6.83%.
